Records with an inconclusive call do not appear. Activity calls are given as the source filed them.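 How the source made its calls, unless noted: active means GFP response above 150% of the DMSO control; inconclusive means Fewer than 70 cells counted for a yeast strain; inactive means the rest.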

Test [1] in a line: rapamycin-like changes in RPL19A-GFP expression – cell-based, S. cerevisiae, multiplex flow cytometry, primary screen (AID 1862; in the data active means percent of DMSO control GFP below about 86%;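 further: lower values mimic rapamycin by blocking the RPL19A rise seen in DMSO cells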). To be noted: S. cerevisiae RPL19A-GFP strain, flow cytometry fluorescence, 3 h; at 10 µM; stronger effect = lower value. (A flow cytometer gives signals particle by particle.)
The nature of test [2]: TOR pathway GLN3 branch reporter MEP2-GFP changes – S. cerevisiae, multiplex flow cytometry, primary screen (AID 1867;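 active means GFP response, as percent of the DMSO control, above the screen-wide mean plus 3 SD, about 139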;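 further: median GFP channel fluorescence of barcode-gated MEP2-GFP cells measured by flow cytometry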). Particulars: S. cerevisiae MEP2-GFP strain, 3 h, at 10 µM, stronger effect = higher value, 100% means same as DMSO wells.
Test [3] in a line: TOR pathway RTG branch CIT2 reporter changes – S. cerevisiae, GFP fusion, multiplex flow cytometry, primary screen (AID 1870;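 active means percent response above a set limit, the screen-wide mean plus 3 SD, cut at about 130% in these data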;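 further: barcoded CIT2-GFP strain pooled with four other GFP strains with rapamycin as positive control; median GFP fluorescence per well over plate mean of DMSO wells so 100% = DMSO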). To be noted: S. cerevisiae CIT2-GFP expression, 3 h, at 10 µM, stronger effect = higher value.
Test [4] is described as follows: TOR pathway LAP4-GFP level changes – S. cerevisiae, multiplex flow cytometry, primary screen (AID 1873;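 active means GFP signal, as percent of the solvent control, above the screen mean plus 3 SD, about 149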). Particulars: S. cerevisiae LAP4-GFP expression, 3 h, at 10 µM, stronger effect = higher value.
Test [5] in a line: yeast AGP1-GFP level changes, GLN3 branch – cell-based, multiplex flow cytometry, S. cerevisiae, primary screen (AID 1887;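 active means GFP signal above the screen-wide mean plus 3 SD, that is over about 124.5% of the solvent control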;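 further: AGP1-GFP fusion strain of S. cerevisiae within a five-strain barcoded multiplex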). Particulars: 3 h, at 10 µM, stronger effect = higher value.
The nature of test [6]: hit retest on RPL19A-GFP reporter strain – cell-based, S. cerevisiae, flow cytometry, cherry picks, mother/daughter gates, confirmation (AID 2270;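 active means GFP response below 50% of the DMSO control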). To be noted: 3 h, at 10 µM, stronger effect = lower value, 100 = same GFP as DMSO wells.
Test [7] can be described thus: yeast TOR pathway reporter LAP4-GFP change – cell-based, cherry picks, flow cytometry, mother/daughter gates, confirmation (AID 2271;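 active means GFP response above 150% of the DMSO control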;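 further: ratio of sample to DMSO plate mean so 100% equals DMSO level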). To be noted: S. cerevisiae LAP4-GFP strain, 3 h, at 10 µM, stronger effect = higher value, 100 means same as DMSO control.
Test [8] can be described thus: TOR pathway reporter MEP2-GFP, retest of hits – S. cerevisiae, flow cytometry GFP, cherry picks, confirmation (AID 2272).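 Further: ratio of well signal to plate DMSO mean so 100% equals DMSO level.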 Particulars: S. cerevisiae MEP2-GFP strain, 3 h, at 10 µM, stronger effect = higher value.
A short description of test [9]: TOR pathway CIT2 reporter hit retest – S. cerevisiae, GFP fusion, cherry picks, mother/daughter gates, confirmation (AID 2274;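 active means GFP response above 150% of the DMSO level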). To be noted: S. cerevisiae CIT2-GFP strain, flow cytometry, 3 h, at 10 µM, stronger effect = higher value.
The nature of test [10]: reduced mouse 2C T cell binding to pMHC/ICAM-1 vesicles – MLPCN validation set, flow cytometry, LFA-1/ICAM-1 modulator project, pilot screen (AID 2523;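 active means response below a set limit, under 55% cells CD8-positive and vesicle-bound, and CD8 cells' 90th-percentile brightness under 279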;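 on vesicle binding response: mean PE anti-B7-1 fluorescence of CD8+ cells relative to row control; 100% = QL9-loaded vesicles with DMSO vehicle in the same plate row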). Particulars: 2C mouse CD8+ T cells, at 7 µM, stronger effect = lower value; double positive events: measured here: CD8+/vesicle+ event percentage.
The mark [11] stands for this setting: measured here: daughter cell gate.
Where [12] appears, read: measured here: mother cell gate.
Setting [13] is: measured here: daughter cell gate response.
Setting [14] is: measured here: mother cell gate response.

For the molecule `COc1ccc(C2=CC(=O)C=CC2=O)cc1`, in [1], the percent of DMSO control GFP is 84.7% (active). The GFP response vs DMSO in test [2] was 105% (inactive); in [4], 144% (inactive); in [6] it was 109% (inactive); in test [6] (setting [11]), 114%; in test [6] (setting [12]), 104%; in test [8], 117% (inactive). In test [3], the percent response of DMSO control was 68.5% (inactive). The GFP response, % of DMSO in test [5] was 91.9% (inactive); in test [9], 108% (inactive); in test [9] (setting [11]), 111%; in test [9] (setting [12]), 103%. Moreover, the GFP response relative to DMSO in [7] is 119% (inactive); in test [7] (setting [13]), 120%; in test [7] (setting [14]), 122%. In test [10], the double positive events stood at 64.5%. Also, in [10], the vesicle binding response was 146% (inactive).
For the molecule `Cn1c(=O)c(C(=O)NCCO)c(O)c2ccccc21`, the percent of DMSO control GFP in test [1] was 103% (inactive). The GFP response vs DMSO in [2] is 105% (inactive); in test [4] it was 104% (inactive); in test [6], 101% (inactive); in test [6] (setting [11]), 102%; in test [6] (setting [12]), 103%; in test [8], 96.2% (inactive). Also, the percent response of DMSO control in test [3] was 103% (inactive). Also, the GFP response, % of DMSO in [5] is 113% (inactive); in test [9], 96.9% (inactive); in test [9] (setting [11]), 108%; in [9] (setting [12]) it was 97.3%. The GFP response relative to DMSO in test [7] is 87.6% (inactive); in [7] (setting [13]), 86.4%; in test [7] (setting [14]), 88.7%. In test [10], the double positive events came to 60.8%. Further, the vesicle binding response in [10] is 185% (inactive).
Consider `CCOc1cc(C=O)ccc1OCCSc1ccc(C)cc1`, for which the percent of DMSO control GFP in test [1] was 94.6% (inactive). The GFP response vs DMSO in [2] was 103% (inactive); in test [4], 168% (active); in test [6], 92.9% (inactive); in [6] (setting [11]), 87.7%; in test [6] (setting [12]), 96.4%; in test [8], 116% (inactive). For the same molecule, the percent response of DMSO control in test [3] was 77.8% (inactive). In addition, the GFP response, % of DMSO was 101% (inactive) in test [5], 93.5% (inactive) in test [9], 92.7% in test [9] (setting [11]) and 93.3% in test [9] (setting [12]). Further, the GFP response relative to DMSO was 131% (inactive) in [7], 122% in [7] (setting [13]) and 137% in test [7] (setting [14]). The double positive events in [10] is 60.1%. For the same molecule, the vesicle binding response in test [10] was 185% (inactive).
Turning to `CNCCC(Oc1ccc(C(F)(F)F)cc1)c1ccccc1` (stereo not given), in [1], the percent of DMSO control GFP is 89.8% (inactive). Further, the GFP response vs DMSO in [2] was 141% (active); in [4], 83.1% (inactive); in test [6], 98.4% (inactive); in test [6] (setting [11]) it was 97%; in test [6] (setting [12]), 99.1%; in test [8], 102% (inactive). Moreover, the percent response of DMSO control in test [3] was 107% (inactive). Further, the GFP response, % of DMSO in test [5] was 90.3% (inactive); in test [9] it was 93.9% (inactive); in test [9] (setting [11]), 94.8%; in test [9] (setting [12]), 93.4%. Moreover, the GFP response relative to DMSO in test [7] was 97.4% (inactive); in [7] (setting [13]) it was 95.6%; in test [7] (setting [14]) it was 101%. Further, the double positive events in [10] was found to be 58%. Further, the vesicle binding response in [10] is 142% (inactive).
In the case of `CCCCN(CCCC)CCCOC(=O)c1ccc(N)cc1`, the percent of DMSO control GFP in test [1] is 92% (inactive). In addition, the GFP response vs DMSO in test [2] was 150% (active); in test [4], 82% (inactive); in test [6], 97.6% (inactive); in test [6] (setting [11]) it was 97.4%; in test [6] (setting [12]) it was 98%; in test [8], 98.3% (inactive). In addition, the percent response of DMSO control in test [3] was 115% (inactive). The GFP response, % of DMSO in test [5] was 81.7% (inactive); in test [9] it was 99.7% (inactive); in test [9] (setting [11]) it was 101%; in test [9] (setting [12]), 99.7%. Further, the GFP response relative to DMSO in [7] was 94.1% (inactive); in test [7] (setting [13]) it was 97.6%; in test [7] (setting [14]) it was 94%. In test [10], the double positive events worked out at 64.8%. Also, in test [10], the vesicle binding response is 181% (inactive).

These data come from PubChem BioAssay.
